Reference: the supplement of paper PMC6555819

Key:
Test in all cases: PBM binding z-score (relative to random genomic background probes); higher = stronger binding; sequences stand for … in GC…GCGATTGACAGCGTAGAATGAAGG
[1] = test system: RARb homodimer (NR concentration 270 nM)
How it was run: (§1)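 Scanned fluorescence from custom Agilent 4×180K protein-binding microarrays was regression-normalized. Binding z-scores use random background probes as reference. Ligand-free nuclear receptor dimers were incubated on the arrays for 1 h and detected with antibodies against each partner (one per run).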

[2] = test system: RARg:RXRa (NR concentration 270 nM, RXRa partner concentration 90 nM)
How it was run: as §1

[3] = test system: RARg homodimer (NR concentration 270 nM)
How it was run: as §1

[4] = test system: RXRa DBDmut IVT, anti-RXR (DBD mutation: RXRa K156A/R161A, NR concentration 90 nM)
How it was run: as §1

[5] = test system: RXRa homodimer (NR concentration 180 nM)
How it was run: as §1

[6] = test system: THRa:RXRa (NR concentration 90 nM, RXRa partner concentration 90 nM)
How it was run: as §1

[7] = test system: THRa homodimer (NR concentration 90 nM)
How it was run: as §1

[8] = test system: VDR homodimer (NR concentration 270 nM)
How it was run: as §1

Sequence | PBM binding z-score [1] | PBM binding z-score [2] | PBM binding z-score [3] | PBM binding z-score [4] | PBM binding z-score [5] | PBM binding z-score [6] | PBM binding z-score [7] | PBM binding z-score [8]
ACGAGCAGGCCAAGGGTCACTCAAGATTAGTCCG | 3.96 | 4.21 | 4 | 0.0917 | 4.07 | 2.69 | 0.262 | 0.916
CGTCCAATGTCAGCAGGTCAGTGAAAGCGACGTG | 2.76 | 2.04 | 2.59 | 0.442 | 0.9 | 1.31 | 0.239 | 0.584
CCTACTGGGCCAAAAAGGGCATTGATGCCGATAA | 1.32 | 0.413 | 0.776 | -0.51 | 0.0736 | 0.26 | -0.987 | 0.107
CCTACTGGGCCATCAGGTAATTGATATCAACGTT | 0.184 | -0.0181 | 0.255 | -0.203 | -0.166 | 0.522 | 0.334 | -0.212
ATCGAAAGGTCTACGAGGTGAGTATACACCGTTT | 1.01 | 1.32 | 1.56 | -0.0758 | 1.11 | 2.26 | 0.606 | 0.124
GCTATTAGTTGAAAGGGCCACCGAATGATTCTCG | 1.19 | 0.331 | 0.583 | 0.436 | 0.34 | 0.0196 | -0.402 | 0.169
ACTATTAGTTAACTTAGGGCAACCGATACGACGC | 0.839 | 0.89 | 1 | 0.837 | 0.532 | 1.88 | 0.447 | 0.283
ATCGAAAGGACGAGGTGAGTATAGAGAAAGGGAA | 0.703 | 0.958 | 1.48 | -0.386 | 0.312 | 1.27 | 0.739 | 0.284
CGTCAGAGTTCAAGGTAACGTAACAGAAAGCAGC | 3.02 | 4.6 | 5.3 | 4.91 | 4.35 | 2.74 | 1.04 | 4.53
TTTAGCAGGCCAGAGGGTCACTCAAGAGGTACGG | 2.65 | 2.51 | 2.02 | -0.755 | 2.32 | 1.6 | -0.313 | 0.332
ATCTCTAGGTAAAAGTTCAGCGAATCCCGAGGAT | 2.76 | 2.88 | 3.02 | 0.792 | 2.62 | 1.58 | 0.0924 | 1.07
ATCTCTAAGTAACCAAGTTCAGTGAATGCCGAAC | 1.43 | 0.516 | 0.56 | 1.2 | 0.443 | 0.648 | 0.45 | 2.61
ATCGGAAGGTCGAAGGTGAGTATACCCACCCGAA | 1.44 | 2.82 | 2.27 | 0.152 | 3.19 | 1.4 | -0.0912 | 0.449
AGAACGAGGGCAATGAGTTTATAGCACGGGTGGC | 1.18 | 1.27 | 1.88 | 2.91 | 0.965 | 0.983 | -0.489 | 5.83
GCTAGTTGGTCAGTACAAGGTCACACACCGGTCG | 4.39 | 4.09 | 3.66 | 0.602 | 3.47 | 4.02 | 4 | 2.53
TCAGATAGGTAAACAGGTGAAAGTCCGTAAGTTA | 0.841 | 0.678 | 0.219 | 1.48 | 1.01 | 0.664 | 0.307 | 0.407
CGAACTAGGTAATCCAGGACAGTGAATACATTGA | -0.194 | 0.0775 | 0.29 | 0.502 | -0.0168 | 1.85 | 0.946 | -0.254
GCTTACGGGTCAAAGGTTATAGCGTGAATAGAAT | 3.29 | 6.87 | 4.52 | 2.22 | 9.28 | 3.83 | 0.134 | 1.44
TCTTGTAGATCAAACAGGTTAAGAAAGCCTGAGT | 0.167 | 0.214 | 0.186 | 0.683 | 0.587 | 0.607 | -0.548 | 0.0762

Sequence | PBM binding z-score [1] | PBM binding z-score [2] | PBM binding z-score [3] | PBM binding z-score [4] | PBM binding z-score [5] | PBM binding z-score [6] | PBM binding z-score [7] | PBM binding z-score [8]
CAAACTCGGTCAAAGGTCAAAGTCGAGCCAACCA | 5.08 | 8.4 | 6.7 | 2.48 | 9.27 | 4.33 | 1.31 | 3.31
TCTGCTAGTTCAGTTGGTCAGCTAACGAGCTGCC | 0.296 | -0.136 | 0.0684 | 0.659 | -0.391 | -0.312 | -0.718 | -0.523
ATTACAGGGTCACTAGGCCAGAGTAGGTACGAAT | 3.38 | 5.4 | 5.25 | 2.67 | 5.24 | 3.48 | 1.5 | 2.93
TCAGACAGGTGAAGGTAACTCACGTACGCAGTCG | 0.616 | 0.706 | 0.586 | 1.3 | 0.939 | 0.624 | 0.0497 | -0.22
GGAACAAGGGCATTCGAGTTGATAGCATGGCGAT | 1.12 | 1.21 | 1.36 | 2.48 | 0.917 | 3.16 | -0.205 | 2.39
ATCTCTAGGTAAGACTCAGTTCACTGAAGAACGC | 0.746 | 0.678 | 0.541 | 0.822 | 0.497 | 1.29 | 0.792 | 2.32
CCTCGGAGGACCGAAGGTCAGAGCTGTCCGCTTT | 2.65 | 2.03 | 2.2 | -0.585 | 1.54 | 1.62 | -0.389 | 0.161
TAGCCTAGGTCAGGCGGGCCAGTATAGTGTCGGC | 2.21 | 2.75 | 3.45 | -1.1 | 1.3 | 1.86 | -0.0587 | -0.674
CAGCCTAGGTCAGGTCCAGTATAGGAGGAACGTT | 1.98 | 2.25 | 3.33 | -0.0428 | 1.14 | 1.68 | 0.525 | 0.207
CCTTACGGGTCACTCCAGGTAATAGCATCGGAGT | 2.75 | 4.2 | 4.02 | 1.48 | 4.32 | 4.97 | 0.347 | 1.19
TCTCCTAGGTCAACGATGGTCAGCTAATCTGCTA | 3.61 | 4.5 | 5.72 | 1.41 | 3.49 | 3.32 | 1.59 | 0.166
GATACAGGGCCAAGGCCAGAGTACGCGTATTGAT | 0.738 | 0.109 | 0.599 | -0.254 | 0.197 | -0.171 | -0.281 | -0.147
TCAGATAGGTAAATGCTAGGTGAAAGTCCGATCT | 0.292 | 0.258 | 0.0345 | 1.06 | 0.464 | 1.22 | -0.0517 | -0.287
CTCGAAAGGTCGTGCTCAGGTGAGTGTACCAAAC | 3.22 | 5.21 | 4.01 | 2.21 | 4.95 | 4.11 | 1.21 | 1.26
AGGACGAGGGCACGCTGAGTTGATAGCAGAGTAG | 1.36 | 1.76 | 2.67 | 2.23 | 1.51 | 1.88 | 0.162 | 1.51
CCTCGGAGGACAACAGGAGGTCAGAGCTGCCAGA | 3.64 | 3.37 | 2.98 | 0.172 | 1.76 | 2.89 | 1.04 | 1.21
ATATGTAGGTTAGCTGGTGTCATTCAGACTAGGC | 0.884 | 0.888 | 0.979 | 0.243 | 0.936 | 2.52 | -0.1 | 0.617
CCGACTGGCGCAAGGTTACCATAACGCACAGCCA | 0.818 | 0.543 | 0.602 | 0.0804 | 0.892 | 1.23 | 0.443 | -0.0582
ACTAGCAGGCCAAGTTTGGGTCATTCAAACAAAG | 2.24 | 2.22 | 1.29 | -0.125 | 0.803 | 2.55 | 0.849 | 0.69

Sequence | PBM binding z-score [1] | PBM binding z-score [2] | PBM binding z-score [3] | PBM binding z-score [4] | PBM binding z-score [5] | PBM binding z-score [6] | PBM binding z-score [7] | PBM binding z-score [8]
GCTATCAGTTGAAAGGGCAACCGAATGATTCTCG | 1.81 | 1.22 | 1.28 | 0.45 | 1.26 | 0.693 | -0.411 | -0.03
TCTATTAGTTGAAAGGCAACCGACGAGTCCGTTT | -0.227 | 0.248 | 0.111 | 1.66 | 0.759 | 0.0956 | 0.0862 | 1.08
TGTCAAAGTTGAAAGGTAACGTAAGTATCCACAC | 1.36 | 2.23 | 1.4 | -0.369 | 2.69 | 1.77 | -0.382 | -0.281
CCTTACGGGTCAAGATTATAGCACGGGTGGTACG | 2.79 | 4.4 | 4.24 | 0.558 | 5.02 | 2.02 | 0.000143 | 0.658
TAGAGTAGGTTAGGGGCATTCAGAATGGCGTCGA | 1.72 | 1.16 | 0.918 | 0.0146 | 1.08 | 1.36 | 0.85 | 1.66
CCTTCCGGGTCACTCCAGGTTATAGCATCGGAGT | 3.42 | 4.34 | 3.95 | 1.2 | 4.33 | 5.19 | 2.37 | 1.77
CGTCCAAGGTCAGCTGGTCAGTGAAAGCGACGTG | 3.87 | 5.3 | 6.1 | 2.64 | 3.99 | 3.46 | 1.76 | 0.478
CGAACGAGGGCATGAGTTGATAGCGAATGCCGAT | 0.689 | 1.25 | 1.69 | 2.41 | 1.09 | 1.09 | -0.229 | 1.5
TCTCGGAGGACACGAAGGTTAGAGCTTTCCAGAG | 1.26 | 0.969 | 1.89 | 0.169 | 0.126 | 1.59 | 0.277 | -0.226
TCTTGTAGATCAATAGAGGTTAAGAAAGTGCGCT | 1.1 | 0.791 | 0.296 | 0.705 | 1.28 | 2.07 | -0.31 | 0.3
TCTTGTAGATCAGCAGGTTAAGAAAGCTGGCCAA | -0.155 | -0.199 | -0.355 | 0.476 | 0.261 | -0.0256 | -0.621 | -0.371
CCTAGTTGGTCAGGAGCTCACACACCGGATATGA | 0.161 | 0.446 | 0.601 | -0.0483 | 0.0648 | -0.298 | -0.103 | 0.545
CCGTCTGGGGCAAGGTTACCATAACGCACAGCCA | 1.05 | 1.06 | 1.13 | -0.58 | 0.988 | 1.15 | 0.197 | 0.0669
TCTCGGAGGACACGAGGGTCAGAGCTTTCCAGAG | 2.81 | 2.58 | 2.96 | 0.569 | 1.33 | 2.48 | 0.409 | 0.685
CCGACTCGGGCAAGGTTACCATAACGCACAGCCA | 1.08 | 1.01 | 0.939 | -0.233 | 1.11 | 1.19 | 0.176 | -0.43
CGAAAGAGGGCATGAGTTGATAGCAAATGCCGAT | 1 | 1.76 | 1.96 | 1.67 | 1.27 | 0.416 | -0.334 | 1.1
ATCTCTAGGTAACCAAGTTCAGTGACTGCCGAAC | 1.39 | 0.744 | 0.871 | 1.24 | 0.577 | 1.46 | 1.03 | 2.9
CCGACTAGGGCAGAAAGGTTACCATACCATCCGG | 2.4 | 1.99 | 1.91 | -0.271 | 1.92 | 1.21 | -0.493 | -0.0974
